# The other results are listed elsewhere or left out. A number with no mark means an inactive call. The source made the active and inactive calls.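 How the source made its calls: active means inhibition reaching a set limit in any replicate at 20 µM, the limit being 80% of the first screen's; inactive means the rest.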
# Biological target: DNA dC->dU-editing enzyme APOBEC-3G (Homo sapiens) (UniProt Q9HC16)
# Assay: human A3G ssDNA deamination inhibition, hit confirmation – biochemical, fluorescence, single-stranded DNA substrate, single concentration (AID 493152)
# Details: recombinant A3G ssDNA deaminase, UDG/FAM-TAMRA fluorescence; at 20 µM; stronger effect = higher value
# Chain of DNA dC->dU-editing enzyme APOBEC-3G (Homo sapiens) (Q9HC16 whole entry, looked up): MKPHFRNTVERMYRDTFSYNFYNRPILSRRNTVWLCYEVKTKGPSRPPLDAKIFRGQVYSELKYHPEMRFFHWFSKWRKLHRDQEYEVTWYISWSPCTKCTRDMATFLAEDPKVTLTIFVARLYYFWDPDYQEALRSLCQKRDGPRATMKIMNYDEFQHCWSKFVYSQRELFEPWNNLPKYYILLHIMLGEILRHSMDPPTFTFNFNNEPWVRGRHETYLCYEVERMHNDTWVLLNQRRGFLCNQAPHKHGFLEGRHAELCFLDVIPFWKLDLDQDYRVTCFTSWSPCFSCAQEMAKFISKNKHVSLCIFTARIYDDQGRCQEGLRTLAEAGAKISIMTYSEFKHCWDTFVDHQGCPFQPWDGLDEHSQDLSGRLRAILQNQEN
row,SMILES,inhibition
1,Cc1ccc(C(=O)c2c(NC(=O)c3ccccc3)sc(C)c2C)cc1,24.2% (active)
2,COc1ccc(N2C(=O)CC(Sc3n[nH]c(-c4ccc(C)cc4)n3)C2=O)cc1 (centres undefined),46% (active)
3,Cc1cccc(-n2c(N)c(C(=O)N3CCN(C)CC3)sc2=S)c1,77.7% (active)
4,C=C(C)C(=O)Nc1cccc(C2=NOC3(C2)C[C@H](C(N)=O)N(C(=O)C(c2ccccc2)c2ccccc2)C3)c1 (some centres undefined),44.3% (active)
5,CCc1c(C)[nH]c(=S)c(C#N)c1C,89.2% (active)
6,Cc1ccc(NC(=O)c2sc3nc(N)c(C#N)cc3c2N)cc1,-7.68%
7,Cc1cc(-c2n[nH]c(=S)n2-c2ccc(C)c(C)c2)no1,74.9% (active)
8,CC(C)(C)c1nnc(NC(=O)C2c3ccccc3Oc3ccccc32)s1,31.2% (active)
9,Nc1ccccc1SC(C[N+](=O)[O-])c1ccccc1 (centres undefined),83.4% (active)
10,Cc1nc([N+](=O)[O-])nn1C12CC3CC(CC(Br)(C3)C1)C2,50.8% (active)
11,CCOc1cc(C(=S)N2CCOCC2)ccc1O,65.3% (active)
12,Cc1cc(C)c2c(-c3ccc(F)cc3)c(C#N)c(=O)n(C)c2n1,-1.37%
13,CCOC(=O)c1sc(=S)n2c1[nH]c(=O)c1ccc(C(=O)OC)cc12,7.15%
14,COC(=O)c1cccc(-n2[nH]nnc2=S)c1,-14.5%
15,O=C1CC(Sc2ncn[nH]2)C(=O)N1c1ccccc1 (centres undefined),40.4% (active)
16,CC(=O)N(C1=C(Cl)C(=O)c2ccccc2C1=O)c1ccc(C(=O)O)cc1,99.2% (active)
17,S=c1[nH]nc(Nc2ccccc2)s1,68.3% (active)
18,Fc1ccc(Nc2nnns2)cc1,23.7% (active)
19,CC(=O)N1CC[n+]2c(-c3ccc([N+](=O)[O-])cc3)csc21,50.5% (active)
20,COc1ccc(OCc2nnc3n2N=C(c2ccccc2)C(CC(=O)O)S3)cc1 (centres undefined),27.3% (active)
21,S=c1[nH]ccn1-c1ccc(Cl)cc1,74% (active)
22,S=c1[nH]nc(-c2cc(-c3ccccc3)n[nH]2)n1/N=C/c1c2ccccc2cc2ccccc12,8.05%
23,COc1ccc2[nH]c(=S)cc(C)c2c1,74.7% (active)
24,CC1=C/C(=N\OS(=O)(=O)c2ccccc2)C=CC1=O,63.8% (active)

# Source: PubChem BioAssay AID493152 (Sanford-Burnham Center for Chemical Genomics, 2011)
